# From the supplement of paper PMC6658780
# Where a name gives a salt, the structure may show the parent alone. ± gives the standard deviation of the averaged measurements.
# Tests used:
# [1] = system: Escherichia coli ATCC BAA-2469; assay: percent growth inhibition of drug + antibiotic vs DMSO control; higher = more growth inhibition; details: antibiotic (0.125x MIC): ciprofloxacin
# Procedure: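 Prestwick drugs tested at 20 uM and 7 uM with an antibiotic at 0.125x MIC (16 mg/L when MIC >128 mg/L) against E. coli ATCC BAA-2469 (NDM-1) in CAMHB, 384-well plates, duplicate runs. Percent growth inhibition was computed from OD600 (24 h minus 0 h) relative to DMSO wells. Drug + DMSO-only wells are also given. […]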
# [2] = system: Klebsiella pneumoniae KPC-119; assay: percent growth inhibition of drug alone vs DMSO control; higher = more growth inhibition; details: antibiotic (0.125x MIC): none (0.1% DMSO)
# [3] = system: Klebsiella pneumoniae KPC-119; assay: percent growth inhibition of drug + antibiotic vs DMSO control; higher = more growth inhibition
# [4] = antibiotic (0.125x MIC): colistin, 7 µM
# [5] = antibiotic (0.125x MIC): colistin, 20 µM
# [6] = antibiotic (0.125x MIC): gentamicin, 7 µM
smiles,measurement,setting,value
Nc1ncn(C2OC(CO)C(O)C2O)c(=O)n1 (stereo unspecified) [Azacytidine-5],percent growth inhibition,[1]; 7 µM,99.1 ± 2.6%
same,percent growth inhibition,[1]; 20 µM,101 ± 3%
CC1CCc2c(N3CCC(O)CC3)c(F)cc3c(=O)c(C(=O)O)cn1c23 (stereo unspecified) [Nadifloxacin],percent growth inhibition of drug alone,[2]; 7 µM,6.2 ± 4.4%
same,percent growth inhibition of drug alone,[2]; 20 µM,36 ± 4.7%
same,percent growth inhibition,[3]; [4],82.4 ± 20%
same,percent growth inhibition,[3]; [5],98.1 ± 1.5%
CCn1cc(C(=O)O)c(=O)c2cc(F)c(N3CCN(C)CC3)cc21 [Pefloxacine],percent growth inhibition of drug alone,[2]; 7 µM,12.5 ± 1.1%
same,percent growth inhibition of drug alone,[2]; 20 µM,51.2 ± 3.2%
same,percent growth inhibition,[3]; [6],11.4 ± 19%
"CC(C)NCC(O)c1ccc(O)c(O)c1 (single isomer, unassigned; (-)) [(-)-Isoproterenol hydrochloride]",percent growth inhibition of drug alone,[2]; 7 µM,0.335 ± 1.6%
same,percent growth inhibition of drug alone,[2]; 20 µM,1.39 ± 1.6%
same,percent growth inhibition,[3]; [5],0.725 ± 1.5%
CN(C)CCOC(c1ccc(Cl)cc1)c1ccccn1 (stereo unspecified) [Carbinoxamine maleate salt],percent growth inhibition of drug alone,[2]; 7 µM,-6.88 ± 0.94%
same,percent growth inhibition of drug alone,[2]; 20 µM,-3.08 ± 0.79%
same,percent growth inhibition,[3]; [5],-10.7 ± 4.1%
CC(C)Nc1cccnc1N1CCN(C(=O)c2cc3cc(NS(C)(=O)=O)ccc3[nH]2)CC1 [Delavirdine],percent growth inhibition of drug alone,[2]; 7 µM,-0.164 ± 2.9%
same,percent growth inhibition of drug alone,[2]; 20 µM,-1.86 ± 1%
same,percent growth inhibition,[3]; [4],-6.39 ± 0.99%
CO/N=C(\C(=O)N[C@@H]1C(=O)N2C(C(=O)O)=C(COC(C)=O)CS[C@H]12)c1csc(N)n1 [Cefotaxime sodium salt],percent growth inhibition of drug alone,[2]; 7 µM,4.98 ± 2%
same,percent growth inhibition of drug alone,[2]; 20 µM,37.8 ± 0.86%
same,percent growth inhibition,[3]; [6],29.3 ± 2.3%
CO[C@@H]1[C@@H](OC(N)=O)[C@@H](O)[C@H](Oc2ccc3c(O)c(NC(=O)c4ccc(O)c(CC=C(C)C)c4)c(=O)oc3c2C)OC1(C)C [Novobiocin sodium salt],percent growth inhibition of drug alone,[2]; 7 µM,0.874 ± 4.5%
same,percent growth inhibition of drug alone,[2]; 20 µM,5.13 ± 1.4%
same,percent growth inhibition,[3]; [4],34.1 ± 0.68%
same,percent growth inhibition,[3]; [5],98.55 ± 0.69%
COc1nc(C)nc(Cl)c1NC1=NCCN1 [Moxonidine],percent growth inhibition of drug alone,[2]; 7 µM,-0.572 ± 3.2%
same,percent growth inhibition of drug alone,[2]; 20 µM,-0.25 ± 3.1%
same,percent growth inhibition,[3]; [5],-7.57 ± 6.4%
O=C1NCCN1c1ncc([N+](=O)[O-])s1 [Niridazole],percent growth inhibition of drug alone,[2]; 7 µM,9.23 ± 8.8%
same,percent growth inhibition of drug alone,[2]; 20 µM,74.9 ± 13%
same,percent growth inhibition,[3]; [6],38.6 ± 6.3%
same,percent growth inhibition,"[3]; antibiotic (0.125x MIC): gentamicin, 20 µM",95.7 ± 4.1%
COc1cc(C)nc(-n2nc(C)cc2OC)n1 [Epirizole],percent growth inhibition of drug alone,[2]; 7 µM,-1.76 ± 0.66%
same,percent growth inhibition of drug alone,[2]; 20 µM,-0.885 ± 4.3%
same,percent growth inhibition,[3]; [4],55.5 ± 7.9%
same,percent growth inhibition,[3]; [5],-4.39 ± 3.8%
CCOC(=O)OC(C)OC(=O)[C@@H]1N2C(=O)[C@@H](NC(=O)[C@H](N)c3ccccc3)[C@H]2SC1(C)C (stereo partly specified) [Bacampicillin hydrochloride],percent growth inhibition of drug alone,[2]; 7 µM,0.511 ± 1.4%
same,percent growth inhibition of drug alone,[2]; 20 µM,-0.333 ± 0.47%
same,percent growth inhibition,[3]; [4],-4.19 ± 0.78%
CN(C)CCCN1c2ccccc2Sc2ccc(Cl)cc21 [Chlorpromazine hydrochloride],percent growth inhibition of drug alone,[2]; 7 µM,-3.83 ± 2.6%
same,percent growth inhibition of drug alone,[2]; 20 µM,-3.58 ± 1.3%
same,percent growth inhibition,[3]; [4],41.9 ± 12%
same,percent growth inhibition,[3]; [5],2.49 ± 2.4%
CN(C(=O)CN(CCO)CC(=O)N(C)C(C)(C)Cc1ccccc1)C(C)(C)Cc1ccccc1 [Oxethazaine],percent growth inhibition of drug alone,[2]; 7 µM,-4 ± 0.52%
same,percent growth inhibition of drug alone,[2]; 20 µM,-5.74 ± 4.4%
same,percent growth inhibition,[3]; [4],4.52 ± 0.46%
same,percent growth inhibition,[3]; [5],95.6 ± 1.6%
CC(C)NC[C@H](O)COc1ccc(CC(N)=O)cc1 [(S)-(-)-Atenolol],percent growth inhibition of drug alone,[2]; 7 µM,0.932 ± 4.5%
same,percent growth inhibition of drug alone,[2]; 20 µM,-0.0403 ± 1.4%
same,percent growth inhibition,[3]; [5],-1.42 ± 6%
CC1CCc2cc(F)cc3c(=O)c(C(=O)O)cn1c23 (stereo unspecified) [Flumequine],percent growth inhibition of drug alone,[2]; 7 µM,15.15 ± 0.074%
same,percent growth inhibition of drug alone,[2]; 20 µM,65.7 ± 2.7%
same,percent growth inhibition,[3]; [4],88.42 ± 0.76%
same,percent growth inhibition,[3]; [5],95.6 ± 2.3%
CCC[C@@H]1C[C@@H](C(=O)N[C@@H]([C@H]2O[C@H](SC)[C@H](O)[C@@H](O)[C@H]2O)[C@H](C)Cl)N(C)C1 [Clindamycin hydrochloride],percent growth inhibition of drug alone,[2]; 7 µM,12 ± 1.4%
same,percent growth inhibition of drug alone,[2]; 20 µM,28.5 ± 0.74%
same,percent growth inhibition,[3]; [4],44.3 ± 4.1%
C[C@H]1c2cccc(O)c2C(=O)C2=C(O)[C@]3(O)C(=O)C(C(N)=O)=C(O)[C@@H](N(C)C)[C@@H]3[C@@H](O)[C@@H]21 [Doxycycline hydrochloride],percent growth inhibition of drug alone,[2]; 7 µM,15.8 ± 3%
same,percent growth inhibition of drug alone,[2]; 20 µM,35.7 ± 5.2%
same,percent growth inhibition,[3]; [4],42.8 ± 2.2%
same,percent growth inhibition,[3]; [5],91.4 ± 2.1%
CCN1CCCC1CNC(=O)c1cc(S(N)(=O)=O)ccc1OC (stereo unspecified) [Sulpiride],percent growth inhibition of drug alone,[2]; 7 µM,-2.88 ± 3.1%
same,percent growth inhibition of drug alone,[2]; 20 µM,-3.73 ± 0.65%
same,percent growth inhibition,[3]; [5],-7.13 ± 1.4%
CC1=C(/C=C/C(C)=C/C=C/C(C)=C/C(=O)O)C(C)(C)CCC1 [Retinoic acid],percent growth inhibition of drug alone,[2]; 7 µM,1.08 ± 2.4%
same,percent growth inhibition of drug alone,[2]; 20 µM,0.222 ± 2%
same,percent growth inhibition,[3]; [5],-10.3 ± 2.1%
COc1cccc2c1C(=O)c1c(O)c3c(c(O)c1C2=O)C[C@@](O)(C(C)=O)C[C@@H]3O[C@H]1C[C@H](N)[C@H](O)[C@H](C)O1 [Daunorubicin hydrochloride],percent growth inhibition of drug alone,[2]; 7 µM,5 ± 0.63%
same,percent growth inhibition of drug alone,[2]; 20 µM,5.26 ± 2.2%
same,percent growth inhibition,[3]; [4],-2.48 ± 6.2%
same,percent growth inhibition,[3]; [5],97.24 ± 0.46%
CS(=O)(=O)c1ccc([C@@H](O)[C@@H](CF)NC(=O)C(Cl)Cl)cc1 [Florfenicol],percent growth inhibition of drug alone,[2]; 7 µM,32.2 ± 2%
same,percent growth inhibition of drug alone,[2]; 20 µM,96.46 ± 0.59%
same,percent growth inhibition,[3]; [4],97.49 ± 0.25%
same,percent growth inhibition,[3]; [5],88.4 ± 7.8%
CC[C@H]1OC(=O)[C@H](C)[C@@H](O[C@H]2C[C@@](C)(OC)[C@@H](O)[C@H](C)O2)[C@H](C)[C@@H](O[C@@H]2O[C@H](C)C[C@H](N(C)C)[C@H]2O)[C@](C)(OC)C[C@@H](C)C(=O)[C@H](C)[C@@H](O)[C@]1(C)O [Clarithromycin],percent growth inhibition of drug alone,[2]; 7 µM,0.744 ± 2.4%
same,percent growth inhibition of drug alone,[2]; 20 µM,3.19 ± 2.3%
same,percent growth inhibition,[3]; [5],3.22 ± 2.8%
COc1cnc(NS(=O)(=O)c2ccc(N)cc2)nc1 [Sulfameter],percent growth inhibition of drug alone,[2]; 7 µM,-1.55 ± 2.6%
same,percent growth inhibition of drug alone,[2]; 20 µM,-0.515 ± 1.5%
same,percent growth inhibition,[3]; [5],-5.03 ± 15%
